Laboratory results from PubChem BioAssay (NCI).
This is part of a sample that, as a whole, favours compounds with a hit. Of some 83,000 tested, about 20% had one in any assay.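 48-hour exposure, single concentration, 96-well plates; percent growth endpoint where 0 means no net growth. Active: below 10.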 The source made the active and inactive calls.

Assays:
Test in all cases: NCI-60 one-dose screen, 48 h (100 = growth as untreated, 0 = no growth, -100 = all killed)
Conditions in all cases: 10 µM unless noted
HCT-15 colon = system: HCT-15 colon
HT29 colon = system: HT29 colon
SNB-75 CNS = system: SNB-75 CNS
SNB-19 CNS = system: SNB-19 CNS
U251 CNS = system: U251 CNS
PC-3 prostate = system: PC-3 prostate
SK-MEL-5 melanoma = system: SK-MEL-5 melanoma
UACC-62 melanoma = system: UACC-62 melanoma
LOX IMVI melanoma = system: LOX IMVI melanoma
SK-MEL-28 melanoma = system: SK-MEL-28 melanoma
SK-MEL-2 melanoma = system: SK-MEL-2 melanoma
EKVX NSCLC = system: EKVX NSCLC
SN12C renal = system: SN12C renal
UO-31 renal = system: UO-31 renal
TK-10 renal = system: TK-10 renal
ACHN renal = system: ACHN renal
CAKI-1 renal = system: CAKI-1 renal
A498 renal = system: A498 renal
CCRF-CEM leukemia = system: CCRF-CEM leukemia
MOLT-4 leukemia = system: MOLT-4 leukemia

Measured: growth

S=C(NCCc1ccccc1)Nc1ccc(OCc2nc3ccc(Cl)cc3[nH]2)cc1
active: HCT-15 colon 4.3% | LOX IMVI melanoma -46.3% | CCRF-CEM leukemia 9.55%
inactive: HT29 colon 32.2% | SNB-75 CNS 33.4% | SNB-19 CNS 46.7% | U251 CNS 16% | PC-3 prostate 39.8% | SK-MEL-5 melanoma 40.8% | UACC-62 melanoma 34.5% | SK-MEL-28 melanoma 48% | SK-MEL-2 melanoma 16.5% | EKVX NSCLC 33.1% | SN12C renal 11.6% | UO-31 renal 13.9% | TK-10 renal 62.4% | ACHN renal 14% | CAKI-1 renal 25.2% | A498 renal 95.6% | MOLT-4 leukemia 13.8%

COc1cc(C2C(C(=O)OCc3ccccc3)=C(C)Nc3nc4ccccc4n32)cc(OC)c1OC (stereo not given)
active: SNB-75 CNS -38.3% | UACC-62 melanoma 2.04% | UO-31 renal 1.37% | ACHN renal -4.94% | CAKI-1 renal 6.89% | A498 renal -22.7%
inactive: HCT-15 colon 24.8% | HT29 colon 37.3% | SNB-19 CNS 20.4% | U251 CNS 27% | PC-3 prostate 51.7% | SK-MEL-5 melanoma 17.3% | LOX IMVI melanoma 12.2% | SK-MEL-28 melanoma 33.9% | SK-MEL-2 melanoma 47.5% | EKVX NSCLC 36.8% | SN12C renal 37.1% | TK-10 renal 34.6% | CCRF-CEM leukemia 41.7% | MOLT-4 leukemia 33.2%

NS(=O)(=O)c1ccc(Nc2nc(SCC(=O)c3ccc(F)cc3)nc3ccccc23)cc1
inactive: HCT-15 colon 24.9% | HT29 colon 63.3% | SNB-75 CNS 43.5% | SNB-19 CNS 54.8% | U251 CNS 47.2% | PC-3 prostate 43.1% | SK-MEL-5 melanoma 18.6% | UACC-62 melanoma 26.4% | LOX IMVI melanoma 20.7% | SK-MEL-28 melanoma 55.6% | SK-MEL-2 melanoma 48.3% | EKVX NSCLC 39.1% | SN12C renal 53.8% | UO-31 renal 29.1% | TK-10 renal 80.9% | ACHN renal 49.7% | CAKI-1 renal 47.3% | A498 renal 94.6% | CCRF-CEM leukemia 26.9% | MOLT-4 leukemia 16.8%

C#CCCCNCCNc1ccnc2cc(Cl)ccc12
inactive: HCT-15 colon 43.5% | HT29 colon 25.7% | SNB-75 CNS 100% | SNB-19 CNS 101% | U251 CNS 84.3% | PC-3 prostate 73.1% | SK-MEL-5 melanoma 45.9% | UACC-62 melanoma 73.5% | LOX IMVI melanoma 40.1% | SK-MEL-28 melanoma 79% | SK-MEL-2 melanoma 98.1% | EKVX NSCLC 70.3% | SN12C renal 74.2% | UO-31 renal 60.8% | TK-10 renal 82.9% | ACHN renal 87.7% | CAKI-1 renal 44.5% | A498 renal 108% | CCRF-CEM leukemia 77.6% | MOLT-4 leukemia 65.1%

CCCCCCCCc1cccc(CC(=O)Nc2ccc(C)cc2C(=O)O)c1
inactive: HCT-15 colon 13.2% [25 µM] | HT29 colon 35.9% [25 µM] | SNB-75 CNS 74.1% [25 µM] | SNB-19 CNS 50.9% [25 µM] | U251 CNS 38.2% [25 µM] | PC-3 prostate 46.8% [25 µM] | SK-MEL-5 melanoma 36.5% [25 µM] | UACC-62 melanoma 49.4% [25 µM] | SK-MEL-28 melanoma 65.5% [25 µM] | SK-MEL-2 melanoma 86.3% [25 µM] | EKVX NSCLC 66.5% [25 µM] | SN12C renal 51% [25 µM] | UO-31 renal 53.8% [25 µM] | TK-10 renal 63.1% [25 µM] | ACHN renal 46.7% [25 µM] | CAKI-1 renal 36.1% [25 µM] | A498 renal 123% [25 µM] | CCRF-CEM leukemia 26.7% [25 µM] | MOLT-4 leukemia 17.9% [25 µM]
active: LOX IMVI melanoma 3.4% [25 µM]

COC(=O)c1cc(C(=O)CBr)n2c1ccc1c3ccccc3ccc12
active: MOLT-4 leukemia 6.44%
inactive: HCT-15 colon 39.3% | HT29 colon 44.6% | SNB-75 CNS 90.2% | SNB-19 CNS 55.5% | U251 CNS 39.4% | PC-3 prostate 53.1% | SK-MEL-5 melanoma 53.4% | UACC-62 melanoma 51.2% | LOX IMVI melanoma 31.9% | SK-MEL-28 melanoma 92.3% | SK-MEL-2 melanoma 113% | EKVX NSCLC 60.1% | SN12C renal 51.1% | UO-31 renal 24.3% | TK-10 renal 84.3% | ACHN renal 17.4% | CAKI-1 renal 54% | A498 renal 101% | CCRF-CEM leukemia 14%

COc1ccc(C(=O)c2c(N)c(C#N)cn2-c2ccc([N+](=O)[O-])cc2)cc1
inactive: HCT-15 colon 104% | HT29 colon 102% | SNB-75 CNS 92.2% | SNB-19 CNS 100% | U251 CNS 111% | PC-3 prostate 109% | SK-MEL-5 melanoma 102% | UACC-62 melanoma 93.1% | LOX IMVI melanoma 96.3% | SK-MEL-28 melanoma 112% | SK-MEL-2 melanoma 108% | EKVX NSCLC 93.6% | SN12C renal 101% | UO-31 renal 90.1% | TK-10 renal 117% | ACHN renal 106% | CAKI-1 renal 85.4% | A498 renal 126% | CCRF-CEM leukemia 112% | MOLT-4 leukemia 105%

N/C(=N\c1nc2ccc([N+](=O)[O-])cc2s1)NC(=O)Nc1ccccc1Cl
inactive: HCT-15 colon 28.3% | HT29 colon 62.1% | SNB-75 CNS 24.4% | SNB-19 CNS 49.7% | PC-3 prostate 69% | SK-MEL-5 melanoma 44.7% | UACC-62 melanoma 54.8% | LOX IMVI melanoma 29.6% | SK-MEL-28 melanoma 60.5% | SK-MEL-2 melanoma 88.1% | EKVX NSCLC 58.4% | SN12C renal 25.5% | TK-10 renal 17.8% | CAKI-1 renal 43.1% | CCRF-CEM leukemia 74.9% | MOLT-4 leukemia 83.5%
active: U251 CNS -0.568% | UO-31 renal -32.1% | ACHN renal -41.4% | A498 renal -5.78%

O=c1c(-c2nc(-c3ccccc3)c(-c3ccccc3)[nH]2)coc2ccc(F)cc12
inactive: HCT-15 colon 24.3% | HT29 colon 68.1% | SNB-75 CNS 39% | SNB-19 CNS 38.8% | U251 CNS 47.3% | PC-3 prostate 41.9% | SK-MEL-5 melanoma 47.7% | UACC-62 melanoma 49.9% | LOX IMVI melanoma 65.9% | SK-MEL-28 melanoma 69.6% | SK-MEL-2 melanoma 62.9% | EKVX NSCLC 25.7% | SN12C renal 68.9% | UO-31 renal 40.4% | TK-10 renal 94.3% | ACHN renal 51% | CAKI-1 renal 64.9% | A498 renal 109% | CCRF-CEM leukemia 49% | MOLT-4 leukemia 23.6%

COc1c(B(O)O)cc(F)cc1-c1nc2ccc3[nH]ncc3c2c2c1COCC2
inactive: HCT-15 colon 99.4% | HT29 colon 74.2% | SNB-19 CNS 32.7% | U251 CNS 45.4% | PC-3 prostate 83.1% | SK-MEL-5 melanoma 64.6% | UACC-62 melanoma 68.2% | LOX IMVI melanoma 24.2% | SK-MEL-28 melanoma 61.9% | SK-MEL-2 melanoma 93.9% | EKVX NSCLC 75.3% | SN12C renal 50.3% | UO-31 renal 55% | TK-10 renal 14.2% | ACHN renal 36.4% | A498 renal 106% | CCRF-CEM leukemia 19.1% | MOLT-4 leukemia 53.1%
active: SNB-75 CNS 0.778% | CAKI-1 renal -12.1%

CNS(=O)(=O)N1CCc2c(Br)c3c(c(OC)c2C1CCc1ccccc1)OCO3 (stereo not given)
active: HCT-15 colon 2.11% | HT29 colon -25.4% | SNB-75 CNS -38.4% | SNB-19 CNS 4.35% | U251 CNS -63.6% | PC-3 prostate 4.03% | SK-MEL-5 melanoma -100% | UACC-62 melanoma -78.7% | LOX IMVI melanoma -95.1% | SK-MEL-28 melanoma -77.9% | SK-MEL-2 melanoma -66.2% | EKVX NSCLC -6.87% | SN12C renal -88.8% | UO-31 renal -20.1% | TK-10 renal -0.435% | ACHN renal 0.33% | CAKI-1 renal 5.41% | A498 renal -69.5% | MOLT-4 leukemia 1.16%
inactive: CCRF-CEM leukemia 12.4%

c1n[nH]cc1-c1nc2ccc3[nH]ncc3c2c2c1CC1(CC2)COC1
active: SNB-75 CNS -5.96%
inactive: HCT-15 colon 70.5% | HT29 colon 52.1% | SNB-19 CNS 47.4% | U251 CNS 39.5% | PC-3 prostate 53% | SK-MEL-5 melanoma 44.7% | UACC-62 melanoma 18.7% | LOX IMVI melanoma 38.5% | SK-MEL-28 melanoma 44.5% | SK-MEL-2 melanoma 18.3% | EKVX NSCLC 78.6% | SN12C renal 38.9% | UO-31 renal 95.7% | TK-10 renal 49.2% | ACHN renal 54.6% | CAKI-1 renal 12.3% | A498 renal 38.6% | CCRF-CEM leukemia 30.3% | MOLT-4 leukemia 32.8%

O=C1Nc2cc(-c3ccc(NS(=O)(=O)c4ccc(-c5ccccc5)cc4)cc3)ccc2/C1=C/c1ccc[nH]1
inactive: HCT-15 colon 14.6% | SNB-75 CNS 53.2% | SNB-19 CNS 72.5% | U251 CNS 28.2% | PC-3 prostate 31.1% | SK-MEL-5 melanoma 46.2% | UACC-62 melanoma 55% | LOX IMVI melanoma 20.2% | SK-MEL-28 melanoma 52.1% | SK-MEL-2 melanoma 83.1% | EKVX NSCLC 10.9% | SN12C renal 16.3% | UO-31 renal 68.5% | TK-10 renal 49% | ACHN renal 47.4% | CAKI-1 renal 40.7% | A498 renal 75.6% | CCRF-CEM leukemia 32.2% | MOLT-4 leukemia 27.6%
active: HT29 colon 0.595%

O=C(N=Nc1c(O)[nH]c2ccc(Cl)cc12)c1ccc2nc(-c3ccc(Cl)cc3)[nH]c2c1
active: SNB-75 CNS -21.3% | SNB-19 CNS -52.2% | U251 CNS -88.3% | UACC-62 melanoma -59% | LOX IMVI melanoma -100% | SK-MEL-28 melanoma -79.3% | SN12C renal -10.4% | CCRF-CEM leukemia 3.93% | MOLT-4 leukemia 6.71%
inactive: HCT-15 colon 78.6% | HT29 colon 16.9% | PC-3 prostate 28.1% | SK-MEL-5 melanoma 66.8% | SK-MEL-2 melanoma 11.8% | EKVX NSCLC 29.9% | UO-31 renal 87.3% | TK-10 renal 52.3% | ACHN renal 73.4% | CAKI-1 renal 82.8% | A498 renal 47.8%
